Results as given in PubChem BioAssay (EPA / NIEHS).
“And” between values parts separate entries of the source, which are not always exact repeats. Identical values can stand only once. Results filed as inconclusive are left out. More than one record can exist for a structure, and the calls need not agree. The source made the active and inactive calls. The calls were made as follows, unless noted: active = hit-call score of the fitted dose curve at least 0.9, where 1 is the maximum; inconclusive = response in the unintended direction; inactive = score below 0.9.

Assays:
[1] = target: mouse Estrogen Receptor alpha (Era), Esr1 (gene 13982) (UniProt P19785); assay: NVS_NR_mERa: NovaScreen (NVS) Nuclear Receptor Binding Assay for mouse Estrogen Receptor alpha (Era) (AID 2283378);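 also: hit means loss of bound radioligand signal relative to DMSO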
Method in brief: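 Cell-free radioligand binding with extracted mouse Era protein; competitive displacement of radiolabelled ligand, read by filter-based scintillation counting 18 hours after dosing. Loss of signal versus DMSO baseline taken as binding; single screening concentration 25 uM, actives followed in concentration series.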

[2] = target: Estrogen receptor beta (Homo sapiens) (UniProt Q92731); assay: OT_ER_ERbERb_1440: Odyssey Thera (OT) 24-hour HEK293T Protein-Complementation Assay for Estrogen Receptor-beta/-beta Homodimer (AID 2283380);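 also: fluorescence gain from ER beta LBD homodimer complementation read by laser scanning cytometry; scored as signal increase over DMSO baseline for both agonists and antagonists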
Method in brief: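 Fluorescence increase, nuclear for agonists or whole-cell for antagonists, relative to DMSO vehicle, quantified by laser scanning cytometer after fixation and Draq5 staining. Readout from 24 h treatment of HEK293T cells carrying complementation-paired ER beta LBD (aa 310-547).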

[3] = target: Estrogen receptor (Homo sapiens) (UniProt P03372); assay: OT_ERa_GFPERaERE_0480: Odyssey Thera (OT) 8-hour HeLa Transcription Induction Assay for Estrogen Receptor (AID 2283381; active = hit-call score of the fitted dose curve at least 0.9, where 1 is the maximum; inactive = score below 0.9)
Method in brief: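 GFP-ERE reporter, HeLa, 8 h exposure. Readout: fluorescence microscopy, high-content image analysis. Fit direction positive vs DMSO negative control.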

[4] = target: Estrogen receptor (Homo sapiens) (UniProt P03372); assay: OT_ERa_GFPERaERE_0120: Odyssey Thera (OT) 2-hour HeLa Transcription Induction Assay for Estrogen Receptor (AID 2283382)
Method in brief: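 Fluorescence microscopy read-out: inducible fluorescent protein reporter in HeLa cells, imaged 2 h post-dose. Signal increase over DMSO negative control fitted as single primary endpoint via high content image analysis.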

[5] = target: Peroxisome proliferator-activated receptor gamma (Homo sapiens) (UniProt P37231); assay: OT_PPARg_PPARgSRC1_0480: Odyssey Thera (OT) 8-hour Protein-Complementation Assay for Peroxisome Proliferator-activated Receptor Gamma / SRC-1 Co-activator (AID 2283387)
Method in brief: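 Read-out: 488 nm N/C fluorescence ratio from complemented Venus YFP fragments, ≥350 cells per image, gain-of-signal fitted against DMSO baseline. Fusions of PPARg/SRC-1 with IFP1/IFP2 expressed transiently in HEK293T; compounds applied 8 h.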

[6] = target: Peroxisome proliferator-activated receptor gamma (Homo sapiens) (UniProt P37231); assay: OT_PPARg_PPARgSRC1_1440: Odyssey Thera (OT) 24-hour Protein-Complementation Assay for Peroxisome Proliferator-activated Receptor Gamma/ SRC-1 Co-activator (AID 2283388)
Method in brief: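 HEK293T cells transiently transfected with PPARg and SRC-1 fused via (Gly4Ser)2 linker to split Venus YFP fragments (IFP1/IFP2) were dosed 24 h; fixed, Draq5-stained, imaged at 488/635 nm; nuclear/cytoplasmic fluorescence ratio scored versus DMSO baseline, gain-of-signal.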

[7] = target: Agonist Androgen Response Element (ARE), AR (gene 367) (UniProt P10275); assay: OT_AR_ARELUC_AG_1440: Odyssey Thera (OT) 24-hour CHO-K1 Luciferase Assay for Agonist Androgen Response Element (ARE) (AID 2283379)
Method in brief: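 Readout: luciferase bioluminescence from CHO-K1 ARE-luc cells, measured 24 h post-dosing; agonism = increased mean luminescence vs DMSO controls, fitted in positive direction.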

[8] = target: Bile acid receptor (Homo sapiens) (UniProt Q96RI1); assay: OT_FXR_FXRSRC1_0480: Odyssey Thera (OT) 8-hour HEK293T Protein-Complementation Assay for Farnesoid X receptor/SRC-1 Co-activator (AID 2283383)
Method in brief: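 Fluorescence intensity read-out, 8 h post-dose, HEK293T protein-fragment complementation; FXR bait and SRC-1 prey each linked to reporter fragments. Activity scored as signal increase over DMSO negative control.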

[9] = target: Bile acid receptor (Homo sapiens) (UniProt Q96RI1); assay: OT_FXR_FXRSRC1_1440: Odyssey Thera (OT) 24-hour HEK293T Protein-Complementation Assay for Farnesoid X receptor/SRC-1 Co-activator (AID 2283384)
Method in brief: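 Fluorescence readout, 24 h post-dose, HEK293T; FXR and SRC-1 fused to complementary reporter fragments, association reconstitutes signal. Positive-direction fit vs DMSO baseline.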

[10] = CEETOX_H295R_11DCORT: CeeTox H295R High-throughput Steroidogenesis Assay for 11-Deoxycortisol (11DCORT) (AID 2283432; active = hit-call score of the fitted dose curve at least 0.9, where 1 is the maximum; inactive = score below 0.9;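 as to AC50: 11-deoxycortisol secreted into the medium measured by LC-MS/MS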); details: actives raise or lower the signal
Method in brief: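 H295R cells; 10 uM forskolin prestim 48 h; compound in 0.1% DMSO 48 h; media extracted with MTBE; 11-deoxycortisol by LC-MS/MS, 7-point standard curve; gain/loss vs DMSO baseline; viability by MTT in same wells.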

[11] = CEETOX_H295R_OHPREG: CeeTox H295R High-throughput Steroidogenesis Assay for OH-Pregnenolone (OHPREG) (AID 2283434; active = hit-call score of the fitted dose curve at least 0.9, where 1 is the maximum; inactive = score below 0.9); details: actives raise or lower the signal
Method in brief: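 Secreted 17alpha-hydroxypregnenolone measured by HPLC-MS/MS after liquid-liquid extraction. Human adrenal H295R cells received 48 h forskolin (10 uM) stimulation before 48 h chemical exposure at 0.1% final DMSO; MTT viability in same wells; bidirectional fit against DMSO.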

[12] = CEETOX_H295R_OHPROG: CeeTox H295R High-throughput Steroidogenesis Assay for OH-Progesterone (OHPROG) (AID 2283435; active = hit-call score of the fitted dose curve at least 0.9, where 1 is the maximum; inactive = score below 0.9;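 as to AC50: 17alpha-hydroxyprogesterone secreted into medium measured by HPLC-MS/MS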); details: actives raise or lower the signal
Method in brief: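 HPLC-MS/MS quantification of 17alpha-hydroxyprogesterone secreted by H295R cells after 48 h chemical exposure, following 48 h 10 uM forskolin prestimulation. Gain or loss of signal fitted relative to DMSO. Viability checked by MTT in the same wells.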

[13] = CEETOX_H295R_ANDR: CeeTox H295R High-throughput Steroidogenesis Assay for Androstenedione (ANDR) (AID 2283436; active = hit-call score of the fitted dose curve at least 0.9, where 1 is the maximum; inactive = score below 0.9); details: actives raise or lower the signal
Method in brief: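 Medium from 48 h chemical-treated H295R adrenal cells was extracted with MTBE and androstenedione measured by LC-MS/MS. Activity was fit in both directions relative to DMSO. Cytotoxic concentrations were re-tested after dilution until MTT viability reached ≥70%.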

[14] = CEETOX_H295R_CORTIC: CeeTox H295R High-throughput Steroidogenesis Assay for Corticosterone (CORTIC) (AID 2283437; active = hit-call score of the fitted dose curve at least 0.9, where 1 is the maximum; inactive = score below 0.9); details: actives raise or lower the signal
Method in brief: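 Medium corticosterone was quantified by tandem mass spectrometry following 48 hours of chemical exposure (0.1% DMSO) in human H295R cells previously stimulated 48 hours with 10 uM forskolin. Viability checked by MTT; chemicals diluted and retested when viability fell below 70%.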

[15] = CEETOX_H295R_CORTISOL: CeeTox H295R High-throughput Steroidogenesis Assay for Cortisol (AID 2283438; active = hit-call score of the fitted dose curve at least 0.9, where 1 is the maximum; inactive = score below 0.9;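 also: cortisol secreted into medium quantified by LC-MS/MS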); details: actives raise or lower the signal
Method in brief: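 Read-out: cortisol in culture medium by reverse-phase C18 HPLC with ESI-positive tandem MS, after MTBE liquid-liquid extraction. Cells: human adrenal H295R, forskolin-primed (10 uM, 48 h) before 48 h chemical exposure in 0.1% DMSO.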

[16] = CEETOX_H295R_DOC: CeeTox H295R High-throughput Steroidogenesis Assay for DOC (AID 2283439; active = hit-call score of the fitted dose curve at least 0.9, where 1 is the maximum; inactive = score below 0.9); details: actives raise or lower the signal
Method in brief: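 Human adrenocortical H295R cells, passages up to 10, received 10 uM forskolin for 48 h before chemical addition. After another 48 h exposure in 0.1% DMSO, secreted DOC was measured by LC-MS/MS, with gain or loss fitted against DMSO controls.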

[17] = target: Norway rat Vesicular Monoamine Transporter (VMAT2), neurotransmitter transporter, Slc18a2 (gene 25549) (UniProt Q01827); assay: NVS_TR_rVMAT2: NovaScreen (NVS) Transporter Assay for Norway rat Vesicular Monoamine Transporter (VMAT2), neurotransmitter transporter (AID 2283376);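 also: actives lower the bound radioligand signal below the DMSO level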
Method in brief: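 Using rat forebrain membranes, specific radioligand binding to VMAT2 was measured by filtration and scintillation counting after 1 hour. Chemicals screened at 25 uM in duplicate, actives retested in concentration series, DMSO baseline.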

[18] = target: human Norepinephrine Transporter (NET), SLC6A2 (gene 6530) (UniProt P23975); assay: NVS_TR_hNET: NovaScreen (NVS) Transporter Assay for human Norepinephrine Transporter (NET) (AID 2283377);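 also: cell-free membrane protein extracted from CHO cells expressing human NET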;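 as to AC50: displacement of radioligand from human NET seen as loss of scintillation signal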
Method in brief: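 Single-concentration duplicate screen at 25 uM, then concentration-response for actives; displacement of specific radioligand from human NET in CHO membrane extracts, filter-based scintillation detection at 1 h relative to DMSO.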

[19] = target: Retinoic acid receptor RXR-alpha (Homo sapiens) (UniProt P19793); assay: OT_NURR1_NURR1RXRa_0480: Odyssey Thera (OT) 8-hour HEK293T Protein Complementation Assay for Nurr1/retinoid X receptor (RXR) (AID 2283385)
Method in brief: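 Read-out: fluorescence from protein-fragment complementation between Nurr1 and RXRα in human HEK293T cells, 8 h after dosing. DMSO served as negative control; increased signal counted as activity.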

Measured: AC50

Estrogen receptor (Homo sapiens), sequence (P03372 whole entry, looked up): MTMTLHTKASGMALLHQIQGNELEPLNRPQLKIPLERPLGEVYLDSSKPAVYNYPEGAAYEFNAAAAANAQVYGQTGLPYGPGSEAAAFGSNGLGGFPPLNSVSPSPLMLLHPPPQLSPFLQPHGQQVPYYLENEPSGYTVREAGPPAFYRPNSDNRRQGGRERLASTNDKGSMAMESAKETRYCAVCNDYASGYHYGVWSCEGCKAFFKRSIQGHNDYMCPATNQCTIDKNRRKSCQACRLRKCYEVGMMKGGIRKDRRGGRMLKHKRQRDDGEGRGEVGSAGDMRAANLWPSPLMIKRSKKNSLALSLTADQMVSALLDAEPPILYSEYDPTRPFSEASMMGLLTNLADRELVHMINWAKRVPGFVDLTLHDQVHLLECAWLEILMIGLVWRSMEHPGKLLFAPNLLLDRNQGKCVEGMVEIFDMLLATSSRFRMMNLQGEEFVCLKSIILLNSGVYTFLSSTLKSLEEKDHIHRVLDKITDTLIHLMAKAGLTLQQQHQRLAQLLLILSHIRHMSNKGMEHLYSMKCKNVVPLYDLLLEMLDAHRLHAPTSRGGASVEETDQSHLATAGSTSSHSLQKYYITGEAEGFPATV
mouse Estrogen Receptor alpha (Era), Esr1 (gene 13982), sequence (P19785 whole entry, looked up): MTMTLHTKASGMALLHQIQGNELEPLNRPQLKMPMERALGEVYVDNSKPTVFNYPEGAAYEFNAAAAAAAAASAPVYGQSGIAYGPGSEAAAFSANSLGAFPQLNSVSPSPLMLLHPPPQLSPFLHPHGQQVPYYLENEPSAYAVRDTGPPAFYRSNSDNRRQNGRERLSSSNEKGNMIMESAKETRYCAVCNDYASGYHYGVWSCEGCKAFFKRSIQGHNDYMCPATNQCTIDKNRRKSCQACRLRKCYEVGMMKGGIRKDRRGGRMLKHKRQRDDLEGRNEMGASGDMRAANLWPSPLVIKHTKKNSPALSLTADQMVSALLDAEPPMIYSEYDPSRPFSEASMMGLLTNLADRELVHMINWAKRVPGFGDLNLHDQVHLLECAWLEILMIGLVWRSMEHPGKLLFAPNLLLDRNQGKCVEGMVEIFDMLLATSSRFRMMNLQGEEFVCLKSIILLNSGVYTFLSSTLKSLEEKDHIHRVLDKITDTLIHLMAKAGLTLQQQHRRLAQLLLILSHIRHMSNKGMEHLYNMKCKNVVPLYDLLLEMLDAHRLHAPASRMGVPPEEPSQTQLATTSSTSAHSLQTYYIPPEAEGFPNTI
Retinoic acid receptor RXR-alpha (Homo sapiens), sequence (P19793 whole entry, looked up, the tested form may be a part): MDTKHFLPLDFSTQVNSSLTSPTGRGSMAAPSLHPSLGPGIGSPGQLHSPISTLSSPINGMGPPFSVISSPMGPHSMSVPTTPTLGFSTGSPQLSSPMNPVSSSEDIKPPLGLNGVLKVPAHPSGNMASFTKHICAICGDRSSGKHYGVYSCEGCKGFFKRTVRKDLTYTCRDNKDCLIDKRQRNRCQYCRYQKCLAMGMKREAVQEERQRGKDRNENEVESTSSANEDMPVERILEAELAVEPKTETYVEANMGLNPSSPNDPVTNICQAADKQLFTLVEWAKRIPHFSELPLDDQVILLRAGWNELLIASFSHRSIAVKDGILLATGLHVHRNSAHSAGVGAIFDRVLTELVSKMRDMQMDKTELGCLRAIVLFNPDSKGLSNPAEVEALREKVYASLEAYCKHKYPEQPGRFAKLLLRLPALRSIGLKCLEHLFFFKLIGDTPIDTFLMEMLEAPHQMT
Norway rat Vesicular Monoamine Transporter (VMAT2), neurotransmitter transporter, Slc18a2 (gene 25549), sequence (Q01827 whole entry, looked up): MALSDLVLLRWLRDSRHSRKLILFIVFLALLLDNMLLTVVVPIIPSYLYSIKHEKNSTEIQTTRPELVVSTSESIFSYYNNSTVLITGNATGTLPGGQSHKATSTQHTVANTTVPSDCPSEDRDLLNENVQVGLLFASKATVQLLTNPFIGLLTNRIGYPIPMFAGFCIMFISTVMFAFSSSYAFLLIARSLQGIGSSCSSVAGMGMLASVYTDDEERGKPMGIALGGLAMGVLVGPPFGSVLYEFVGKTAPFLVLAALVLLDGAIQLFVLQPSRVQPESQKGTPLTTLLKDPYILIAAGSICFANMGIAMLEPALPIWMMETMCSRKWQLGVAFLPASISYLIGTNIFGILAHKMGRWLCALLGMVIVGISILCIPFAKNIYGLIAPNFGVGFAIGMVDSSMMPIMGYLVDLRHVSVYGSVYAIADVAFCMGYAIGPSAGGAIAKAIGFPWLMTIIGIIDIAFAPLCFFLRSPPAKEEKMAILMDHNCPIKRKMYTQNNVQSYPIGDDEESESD
Peroxisome proliferator-activated receptor gamma (Homo sapiens), sequence (P37231 whole entry, looked up, the tested form may be a part): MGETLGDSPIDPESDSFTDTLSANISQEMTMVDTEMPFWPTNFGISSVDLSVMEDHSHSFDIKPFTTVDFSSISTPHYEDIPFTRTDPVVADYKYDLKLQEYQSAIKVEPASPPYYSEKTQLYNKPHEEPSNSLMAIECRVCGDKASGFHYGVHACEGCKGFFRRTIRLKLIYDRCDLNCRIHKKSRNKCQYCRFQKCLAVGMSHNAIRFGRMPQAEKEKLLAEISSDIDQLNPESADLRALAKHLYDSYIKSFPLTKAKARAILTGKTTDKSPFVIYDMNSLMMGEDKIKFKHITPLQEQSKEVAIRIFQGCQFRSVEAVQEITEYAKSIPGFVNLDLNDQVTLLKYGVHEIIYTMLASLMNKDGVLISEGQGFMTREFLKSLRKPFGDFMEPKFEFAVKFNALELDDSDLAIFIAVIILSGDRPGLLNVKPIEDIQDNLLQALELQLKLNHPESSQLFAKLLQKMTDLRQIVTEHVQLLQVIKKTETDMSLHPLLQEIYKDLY
Agonist Androgen Response Element (ARE), AR (gene 367), sequence (P10275 whole entry, looked up): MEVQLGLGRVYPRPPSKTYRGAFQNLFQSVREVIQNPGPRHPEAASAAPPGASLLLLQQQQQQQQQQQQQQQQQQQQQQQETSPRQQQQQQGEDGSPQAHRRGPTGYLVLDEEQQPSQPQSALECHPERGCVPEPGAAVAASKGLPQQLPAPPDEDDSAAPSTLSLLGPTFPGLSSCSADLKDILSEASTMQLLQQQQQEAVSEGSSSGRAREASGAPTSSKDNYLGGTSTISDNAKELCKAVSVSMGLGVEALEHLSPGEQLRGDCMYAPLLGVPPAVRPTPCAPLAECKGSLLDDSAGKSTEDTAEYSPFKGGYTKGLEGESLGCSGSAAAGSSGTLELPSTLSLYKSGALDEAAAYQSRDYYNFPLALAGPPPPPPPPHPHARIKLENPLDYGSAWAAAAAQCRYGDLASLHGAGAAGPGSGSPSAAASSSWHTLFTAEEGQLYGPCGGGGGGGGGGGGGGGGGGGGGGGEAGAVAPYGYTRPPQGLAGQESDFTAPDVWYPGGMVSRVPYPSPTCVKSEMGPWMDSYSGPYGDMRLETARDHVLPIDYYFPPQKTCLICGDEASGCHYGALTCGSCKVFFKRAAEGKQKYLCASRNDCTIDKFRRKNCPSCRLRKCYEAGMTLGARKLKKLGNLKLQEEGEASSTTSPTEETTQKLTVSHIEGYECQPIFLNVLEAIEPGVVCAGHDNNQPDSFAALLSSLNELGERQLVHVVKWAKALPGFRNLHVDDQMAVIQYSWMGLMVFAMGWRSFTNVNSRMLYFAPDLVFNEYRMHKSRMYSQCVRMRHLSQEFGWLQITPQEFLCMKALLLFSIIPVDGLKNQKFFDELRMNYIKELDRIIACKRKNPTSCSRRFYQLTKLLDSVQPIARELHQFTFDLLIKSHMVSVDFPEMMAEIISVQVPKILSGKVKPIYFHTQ
Estrogen receptor beta (Homo sapiens), sequence (Q92731 whole entry, looked up, the tested form may be a part): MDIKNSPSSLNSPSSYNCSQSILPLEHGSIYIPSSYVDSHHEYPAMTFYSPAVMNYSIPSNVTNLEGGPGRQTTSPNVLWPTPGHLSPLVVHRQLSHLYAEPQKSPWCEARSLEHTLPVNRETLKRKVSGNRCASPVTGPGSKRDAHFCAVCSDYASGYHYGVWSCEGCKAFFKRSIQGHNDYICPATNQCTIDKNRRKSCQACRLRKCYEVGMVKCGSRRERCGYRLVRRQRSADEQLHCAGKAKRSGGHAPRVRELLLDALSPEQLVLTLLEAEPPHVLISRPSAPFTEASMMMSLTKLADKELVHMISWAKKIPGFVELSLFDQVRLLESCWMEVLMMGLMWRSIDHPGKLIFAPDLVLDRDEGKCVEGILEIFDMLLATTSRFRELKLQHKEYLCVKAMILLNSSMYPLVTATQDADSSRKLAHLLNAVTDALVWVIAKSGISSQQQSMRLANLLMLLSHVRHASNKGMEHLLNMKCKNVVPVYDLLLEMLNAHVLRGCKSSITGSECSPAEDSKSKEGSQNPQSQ
Bile acid receptor (Homo sapiens), sequence (Q96RI1 whole entry, looked up, the tested form may be a part): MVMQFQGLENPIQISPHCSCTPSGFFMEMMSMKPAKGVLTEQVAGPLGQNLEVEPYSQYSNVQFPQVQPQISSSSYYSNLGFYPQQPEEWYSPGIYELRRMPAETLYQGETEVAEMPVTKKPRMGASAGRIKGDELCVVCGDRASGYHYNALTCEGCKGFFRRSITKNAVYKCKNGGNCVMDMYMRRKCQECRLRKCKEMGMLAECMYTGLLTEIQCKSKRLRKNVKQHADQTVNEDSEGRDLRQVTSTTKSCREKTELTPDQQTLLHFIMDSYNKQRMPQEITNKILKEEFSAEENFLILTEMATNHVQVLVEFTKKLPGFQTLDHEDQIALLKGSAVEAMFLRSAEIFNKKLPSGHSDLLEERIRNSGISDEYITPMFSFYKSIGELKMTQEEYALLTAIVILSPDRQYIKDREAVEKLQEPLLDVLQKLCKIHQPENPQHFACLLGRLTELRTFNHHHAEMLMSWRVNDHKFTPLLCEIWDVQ

CCCCOC(=O)c1ccccc1C(=O)OCCCC
active: [1] 25 µM | [2] 33.4 µM and 37.5 µM and 31.9 µM | [3] 34.7 µM and 31.9 µM and 23.8 µM | [4] 30.6 µM and 20.8 µM and 24.9 µM
inactive: [1] | [5] | [6]

CN(C)C(=S)SSC(=S)N(C)C
inactive: [7] | [2] | [8] | [5] | [6]
active: [3] 83.4 µM | [4] 90.7 µM

Cc1ccc(-c2c(Cl)nc(C#N)n2S(=O)(=O)N(C)C)cc1
inactive: [7] | [2] | [3] | [4] | [8] | [9] | [5] | [6]

CCCCNC(=O)n1c(NC(=O)OC)nc2ccccc21
not listed: [1] | [17] | [18] | [19]
inactive: all other assays above

CC1COC(Cn2cncn2)(c2ccc(Oc3ccc(Cl)cc3)cc2Cl)O1 (stereo not drawn)
active: [18] 12 µM | [8] 11.2 µM | [12] 0.5 µM | [15] 0.372 µM | [16] 0.334 µM
not listed: [1] | [7] | [9] | [13] | [19]
inactive: all other assays above

O=C(Nc1ccccc1)Nc1ccnc(Cl)c1
inactive: [7] | [3] | [4] | [9] | [5] | [6]
active: [17] 6.12 µM

CON(C)C(=O)Nc1ccc(Cl)c(Cl)c1
active: [18] 25 µM
inactive: [18] | [1] | [3] | [4] | [19] | [5] | [6] | [10] | [11] | [12] | [14] | [15] | [16]

CCNc1nc(Cl)nc(NC(C)C)n1
active: [1] 6.81 µM | [4] 3.42 µM
inactive: [1] | [2] | [3] | [4] | [5] | [6] | [10] | [11] | [12] | [14] | [15] | [16]

CO/C=C(/C(=O)OC)c1ccccc1Oc1cc(Oc2ccccc2C#N)ncn1
inactive: [7] | [2] | [3] | [4] | [5] | [6]

C=CCC1=C(C)C(OC(=O)C2C(C=C(C)C)C2(C)C)CC1=O (stereo not drawn)
active: [8] 14.9 µM | [9] 75 µM
not listed: [2] | [7] | [13] | [17] | [19]
inactive: all other assays above

C=CC1(C)OC(=O)N(c2cc(Cl)cc(Cl)c2)C1=O (stereo not drawn)
active: [1] 10.1 µM | [4] 50 µM | [9] 34.2 µM | [10] 25.6 µM | [12] 22.6 µM | [16] 11.3 µM
inactive: [1] | [2] | [3] | [4] | [8] | [9] | [5] | [6] | [11] | [14] | [15]

CCCCC(CC)COC(=O)c1ccccc1C(=O)OCC(CC)CCCC (stereo not drawn)
inactive: [17] | [2] | [3] | [4] | [8] | [9] | [5] | [6]

COc1ccc(C(c2ccc(OC)cc2)C(Cl)(Cl)Cl)cc1
active: [1] 3.48 µM | [2] 4.01 µM and 3.74 µM and 3.97 µM | [3] 3.09 µM and 3.24 µM and 3.47 µM | [4] 2.7 µM and 2.88 µM and 2.66 µM | [8] 32.1 µM and 35 µM and 27 µM | [9] 30.4 µM and 35.6 µM and 28.4 µM
inactive: [17] | [18] | [5] | [6]

CCOC(=O)C(Cl)Cc1cc(-n2nc(C)n(C(F)F)c2=O)c(F)cc1Cl (stereo not drawn)
active: [8] 22.4 µM | [12] 50 µM | [16] 17.2 µM
not listed: [1] | [2] | [7] | [13] | [18] | [19]
inactive: all other assays above

CC1=C(C(=O)Nc2ccccc2)SCCO1
active: [18] 11.6 µM
not listed: [1] | [17] | [19]
inactive: all other assays above

COC(=O)c1ccccc1C(=O)OC
inactive: [1] | [2] | [3] | [4] | [8] | [9] | [5] | [6]

N#Cc1nn(-c2c(Cl)cc(C(F)(F)F)cc2Cl)c(N)c1S(=O)C(F)(F)F (stereo not drawn)
inactive: [7] | [2] | [3] | [4] | [5] | [6]
active: [8] 35 µM | [9] 33 µM

CCON=C(CC)C1=C(O)CC(c2c(C)cc(C)cc2C)CC1=O (stereo not drawn)
not listed: [1] | [2] | [17] | [18] | [19]
inactive: all other assays above

Oc1ccccc1-c1ccccc1
active: [18] 15 µM | [12] 71.8 µM
inactive: [2] | [3] | [4] | [19] | [5] | [6] | [11] | [12]

CC(C)Oc1cc(-n2nc(C(C)(C)C)oc2=O)c(Cl)cc1Cl
active: [8] 29.5 µM | [9] 58.7 µM | [11] 0.951 µM
not listed: [1] | [17] | [18] | [19]
inactive: all other assays above

CCCC1COC(Cn2cncn2)(c2ccc(Cl)cc2Cl)O1 (stereo not drawn)
active: [14] 0.357 µM | [15] 0.323 µM
not listed: [1] | [2] | [9] | [17] | [18] | [19]
inactive: all other assays above
